# Activity calls are given as the source filed them.
# Key:
# [1] = binders of probe aFSTL3 on microarray, primary screen, stem cell growth factor project, biochemical, small-molecule microarray, fluorescence 635/667 (AID 1064); conditions: higher = more signal;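 further: measures binding of the biotinylated anti-FSTL3 antibody to printed compounds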
# [2] = binders from COS7 lysate, DM2A8 probe, primary screen, torsin A project, cell lysate, small-molecule microarray, fluorescence 635/667 (AID 1065); conditions: higher = more signal, COS7 lysate expressing mutant human TOR1A
# [3] = binders of probe aFGF2 on microarray, primary screen, stem cell growth factor project, biochemical, small-molecule microarray, fluorescence 635/667 (AID 1067); conditions: higher = more signal;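 further: measures binding of biotinylated aFGF2 protein to printed compounds on slides; z-score merges feature fluorescence and signal-to-noise across triplicate slides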
# [4] = binders of probe aFGF10 on microarray, primary screen, stem cell growth factor project, biochemical, small-molecule microarray, fluorescence 635/667 (AID 1071); conditions: higher = more signal;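 further: score merges 667 nm spot intensity and signal to noise from triplicate slides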
# [5] = target: Neurogenic locus notch homolog protein 2 (Homo sapiens) (UniProt Q04721); experiment: Notch2 binders on small-molecule microarrays, primary screen, biochemical, small-molecule microarray, 635 nm fluorescence, stem cell growth factors (AID 1073); conditions: Notch2 binding, higher = more signal
# Chain of Neurogenic locus notch homolog protein 2 (Homo sapiens) (Q04721 whole entry, looked up, canonical isoform): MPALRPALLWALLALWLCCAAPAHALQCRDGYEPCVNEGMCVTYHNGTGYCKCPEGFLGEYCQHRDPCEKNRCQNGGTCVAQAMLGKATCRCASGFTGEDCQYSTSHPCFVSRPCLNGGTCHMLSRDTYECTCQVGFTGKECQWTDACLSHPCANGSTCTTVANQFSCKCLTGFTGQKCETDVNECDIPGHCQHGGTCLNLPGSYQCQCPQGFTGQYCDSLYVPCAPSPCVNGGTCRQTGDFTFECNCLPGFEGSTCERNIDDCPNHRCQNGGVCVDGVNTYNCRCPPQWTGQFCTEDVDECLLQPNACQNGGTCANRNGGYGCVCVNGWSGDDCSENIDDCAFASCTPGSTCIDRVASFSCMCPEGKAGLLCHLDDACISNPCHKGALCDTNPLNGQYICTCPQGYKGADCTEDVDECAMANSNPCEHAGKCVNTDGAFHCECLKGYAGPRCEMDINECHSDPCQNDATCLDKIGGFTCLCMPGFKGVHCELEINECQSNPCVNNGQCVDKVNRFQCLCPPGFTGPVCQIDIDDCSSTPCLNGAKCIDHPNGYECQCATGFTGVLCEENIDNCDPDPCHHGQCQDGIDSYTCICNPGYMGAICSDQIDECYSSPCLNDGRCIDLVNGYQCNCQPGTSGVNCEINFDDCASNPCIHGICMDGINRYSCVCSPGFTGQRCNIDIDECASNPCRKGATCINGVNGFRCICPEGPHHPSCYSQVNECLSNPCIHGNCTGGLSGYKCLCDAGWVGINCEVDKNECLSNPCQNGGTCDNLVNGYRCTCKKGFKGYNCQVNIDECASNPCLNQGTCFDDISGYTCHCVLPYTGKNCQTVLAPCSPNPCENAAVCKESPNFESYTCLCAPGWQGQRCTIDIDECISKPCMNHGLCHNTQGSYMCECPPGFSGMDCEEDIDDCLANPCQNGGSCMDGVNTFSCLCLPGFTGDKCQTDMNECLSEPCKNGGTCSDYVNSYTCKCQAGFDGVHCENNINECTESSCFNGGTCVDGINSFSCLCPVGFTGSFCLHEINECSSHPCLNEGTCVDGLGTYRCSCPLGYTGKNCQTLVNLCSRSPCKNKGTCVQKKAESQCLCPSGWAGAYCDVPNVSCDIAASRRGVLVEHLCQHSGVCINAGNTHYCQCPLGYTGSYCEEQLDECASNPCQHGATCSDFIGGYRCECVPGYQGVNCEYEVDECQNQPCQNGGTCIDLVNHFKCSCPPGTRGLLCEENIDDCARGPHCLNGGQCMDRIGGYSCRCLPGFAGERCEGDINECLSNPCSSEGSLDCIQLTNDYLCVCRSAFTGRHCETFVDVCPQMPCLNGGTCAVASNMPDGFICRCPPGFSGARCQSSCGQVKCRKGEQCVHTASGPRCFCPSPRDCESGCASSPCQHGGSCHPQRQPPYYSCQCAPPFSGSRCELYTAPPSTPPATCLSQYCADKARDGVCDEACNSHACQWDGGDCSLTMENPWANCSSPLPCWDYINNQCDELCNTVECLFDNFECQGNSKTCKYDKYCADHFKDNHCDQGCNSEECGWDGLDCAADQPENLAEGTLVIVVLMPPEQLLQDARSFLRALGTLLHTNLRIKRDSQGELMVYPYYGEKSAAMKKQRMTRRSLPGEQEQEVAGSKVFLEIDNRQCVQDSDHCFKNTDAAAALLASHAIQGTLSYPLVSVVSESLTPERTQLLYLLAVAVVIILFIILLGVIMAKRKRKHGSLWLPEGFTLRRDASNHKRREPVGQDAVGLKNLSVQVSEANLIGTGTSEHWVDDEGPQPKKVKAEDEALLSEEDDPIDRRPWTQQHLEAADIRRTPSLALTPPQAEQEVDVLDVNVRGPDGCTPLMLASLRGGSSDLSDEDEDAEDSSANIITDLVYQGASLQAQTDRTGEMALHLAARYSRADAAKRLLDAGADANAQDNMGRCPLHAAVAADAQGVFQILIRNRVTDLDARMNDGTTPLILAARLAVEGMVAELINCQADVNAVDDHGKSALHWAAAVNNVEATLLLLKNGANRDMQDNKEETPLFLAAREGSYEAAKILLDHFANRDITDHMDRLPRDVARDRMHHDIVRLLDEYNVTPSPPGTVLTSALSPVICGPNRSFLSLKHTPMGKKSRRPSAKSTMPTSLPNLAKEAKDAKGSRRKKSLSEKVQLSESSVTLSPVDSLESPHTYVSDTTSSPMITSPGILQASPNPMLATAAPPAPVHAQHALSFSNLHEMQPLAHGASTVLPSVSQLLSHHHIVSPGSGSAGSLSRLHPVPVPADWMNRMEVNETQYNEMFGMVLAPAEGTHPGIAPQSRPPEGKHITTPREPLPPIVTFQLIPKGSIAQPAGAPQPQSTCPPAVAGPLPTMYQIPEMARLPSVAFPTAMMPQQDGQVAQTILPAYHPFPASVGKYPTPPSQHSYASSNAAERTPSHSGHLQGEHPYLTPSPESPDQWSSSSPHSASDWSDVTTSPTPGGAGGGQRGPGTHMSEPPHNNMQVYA
# [6] = target: Pro-neuregulin-1, membrane-bound isoform (Homo sapiens) (UniProt Q02297); experiment: NRG1 binders on small-molecule microarrays, primary screen, psychiatric disease protein project, biochemical, small-molecule microarray, fluorescence 635/667 (AID 1075); conditions: NRG1 binding, 635 nm fluorescence, higher = more signal;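 further: score combines 667 nm spot fluorescence with signal to noise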
# [7] = tested on: Neuregulin-1 EGF-like domain; experiment: binders of neuregulin-1 EGF-like domain, primary screen, biochemical, small-molecule microarray, 635 nm fluorescence (AID 1081); conditions: small-molecule microarray binding, higher = more signal;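 further: binding of the protein to compounds printed on small-molecule microarray slides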
# [8] = FRG1 promoter luciferase signal modulators, primary screen, FRG1 inhibition for FSHD, cell-based, C2C12 myotubes, firefly/Renilla luciferase, luminescence (AID 1084); conditions: higher = more signal, called active from +8 up or from −8 down
# [9] = binders of probe aFST on microarray, primary screen, stem cell growth factor project, biochemical, small-molecule microarray, fluorescence 635/667 (AID 1086); conditions: higher = more signal;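 further: score merges 667 nm fluorescence with signal-to-noise of each printed compound spot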
# [10] = binders of probe aHhip on microarray, primary screen, stem cell growth factor project, biochemical, small-molecule microarray, fluorescence 635/667 (AID 1087); conditions: higher = more signal;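 further: score merges spot fluorescence at 667nm with spot signal to noise ratio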
# [11] = tested on: PRMT1 (protein arginine N-methyltransferase 1); experiment: PRMT1 binders on small-molecule microarrays, primary screen, biochemical, small-molecule microarray, 635 nm fluorescence (AID 1088); conditions: small-molecule microarray binding, higher = more signal;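 further: binding of Prmt1 protein to compounds spotted on small-molecule microarray slides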
# [12] = yeast growth modulation, basal conditions, primary screen, YJM789 clinical isolate, OD600, 24 h (AID 1089);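 further: growth of clinical yeast isolate S. cerevisiae YJM 789 seeded 1000 cells per well; test concentration not given here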; conditions: S. cerevisiae YJM789 growth, higher = more signal, called active from +8 up or from −8 down
# [13] = fission yeast growth modulation, primary screen, strain 972, OD600, 24 h, no modulator (AID 1090);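 further: basal condition with compound alone and no growth modifier present; test concentration not given here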; conditions: S. pombe 972 growth, higher = more signal, called active from +8 up or from −8 down
# [14] = S. cerevisiae growth modulation with rapamycin, primary screen, strain BY4716, OD600, 96 h (AID 1091); conditions: higher = more signal, called active from +8 up or from −8 down; further: test concentration not given here
# [15] = target: Torsin-1A-interacting protein 2 (Homo sapiens) (UniProt Q8NFQ8); experiment: LULL1 binders on small-molecule microarray, primary screen, cell lysate, human LULL1 lysate, 635/667 nm fluorescence (AID 1092); conditions: hLULL1 lysate binding, 635 nm fluorescence, higher = more signal;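 further: probe is lysate of COS7 cells overexpressing human LULL1; score merges per-feature 667 nm fluorescence with signal-to-noise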
# [16] = E. coli growth modulation, two-sided OD650, primary screen, E. coli filamentation project, strain DRC41, 24 h (AID 1093); conditions: OD650, 24 h, higher = more signal, called active from +8 up or from −8 down;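 further: MC1000 strain lacking acrAB efflux and sulA so SOS filamentation is blocked; test concentration not given here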
# [17] = small-molecule microarray binders of probe aLefty2, primary screen, biochemical, biotinylated probe, 635/667 nm fluorescence (AID 1094); conditions: higher = more signal;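 further: score merges spot fluorescence near 667 nm with spot signal-to-noise ratio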
# [18] = tested on: Noggin (protein binding on small-molecule microarray); experiment: Noggin binders on small-molecule microarray, primary screen, biochemical, 635/667 nm fluorescence (AID 1095); conditions: 635 nm fluorescence, higher = more signal;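 further: score merges 667 nm feature fluorescence with signal to noise over triplicate slides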
# [19] = target: Neurogenic locus notch homolog protein 3 (Homo sapiens) (UniProt Q9UM47); experiment: NOTCH3 binders on small-molecule microarray, primary screen, biochemical, 635/667 nm fluorescence (AID 1096); conditions: NOTCH3 binding, 635 nm fluorescence, higher = more signal
# Chain of Neurogenic locus notch homolog protein 3 (Homo sapiens) (Q9UM47 whole entry, looked up): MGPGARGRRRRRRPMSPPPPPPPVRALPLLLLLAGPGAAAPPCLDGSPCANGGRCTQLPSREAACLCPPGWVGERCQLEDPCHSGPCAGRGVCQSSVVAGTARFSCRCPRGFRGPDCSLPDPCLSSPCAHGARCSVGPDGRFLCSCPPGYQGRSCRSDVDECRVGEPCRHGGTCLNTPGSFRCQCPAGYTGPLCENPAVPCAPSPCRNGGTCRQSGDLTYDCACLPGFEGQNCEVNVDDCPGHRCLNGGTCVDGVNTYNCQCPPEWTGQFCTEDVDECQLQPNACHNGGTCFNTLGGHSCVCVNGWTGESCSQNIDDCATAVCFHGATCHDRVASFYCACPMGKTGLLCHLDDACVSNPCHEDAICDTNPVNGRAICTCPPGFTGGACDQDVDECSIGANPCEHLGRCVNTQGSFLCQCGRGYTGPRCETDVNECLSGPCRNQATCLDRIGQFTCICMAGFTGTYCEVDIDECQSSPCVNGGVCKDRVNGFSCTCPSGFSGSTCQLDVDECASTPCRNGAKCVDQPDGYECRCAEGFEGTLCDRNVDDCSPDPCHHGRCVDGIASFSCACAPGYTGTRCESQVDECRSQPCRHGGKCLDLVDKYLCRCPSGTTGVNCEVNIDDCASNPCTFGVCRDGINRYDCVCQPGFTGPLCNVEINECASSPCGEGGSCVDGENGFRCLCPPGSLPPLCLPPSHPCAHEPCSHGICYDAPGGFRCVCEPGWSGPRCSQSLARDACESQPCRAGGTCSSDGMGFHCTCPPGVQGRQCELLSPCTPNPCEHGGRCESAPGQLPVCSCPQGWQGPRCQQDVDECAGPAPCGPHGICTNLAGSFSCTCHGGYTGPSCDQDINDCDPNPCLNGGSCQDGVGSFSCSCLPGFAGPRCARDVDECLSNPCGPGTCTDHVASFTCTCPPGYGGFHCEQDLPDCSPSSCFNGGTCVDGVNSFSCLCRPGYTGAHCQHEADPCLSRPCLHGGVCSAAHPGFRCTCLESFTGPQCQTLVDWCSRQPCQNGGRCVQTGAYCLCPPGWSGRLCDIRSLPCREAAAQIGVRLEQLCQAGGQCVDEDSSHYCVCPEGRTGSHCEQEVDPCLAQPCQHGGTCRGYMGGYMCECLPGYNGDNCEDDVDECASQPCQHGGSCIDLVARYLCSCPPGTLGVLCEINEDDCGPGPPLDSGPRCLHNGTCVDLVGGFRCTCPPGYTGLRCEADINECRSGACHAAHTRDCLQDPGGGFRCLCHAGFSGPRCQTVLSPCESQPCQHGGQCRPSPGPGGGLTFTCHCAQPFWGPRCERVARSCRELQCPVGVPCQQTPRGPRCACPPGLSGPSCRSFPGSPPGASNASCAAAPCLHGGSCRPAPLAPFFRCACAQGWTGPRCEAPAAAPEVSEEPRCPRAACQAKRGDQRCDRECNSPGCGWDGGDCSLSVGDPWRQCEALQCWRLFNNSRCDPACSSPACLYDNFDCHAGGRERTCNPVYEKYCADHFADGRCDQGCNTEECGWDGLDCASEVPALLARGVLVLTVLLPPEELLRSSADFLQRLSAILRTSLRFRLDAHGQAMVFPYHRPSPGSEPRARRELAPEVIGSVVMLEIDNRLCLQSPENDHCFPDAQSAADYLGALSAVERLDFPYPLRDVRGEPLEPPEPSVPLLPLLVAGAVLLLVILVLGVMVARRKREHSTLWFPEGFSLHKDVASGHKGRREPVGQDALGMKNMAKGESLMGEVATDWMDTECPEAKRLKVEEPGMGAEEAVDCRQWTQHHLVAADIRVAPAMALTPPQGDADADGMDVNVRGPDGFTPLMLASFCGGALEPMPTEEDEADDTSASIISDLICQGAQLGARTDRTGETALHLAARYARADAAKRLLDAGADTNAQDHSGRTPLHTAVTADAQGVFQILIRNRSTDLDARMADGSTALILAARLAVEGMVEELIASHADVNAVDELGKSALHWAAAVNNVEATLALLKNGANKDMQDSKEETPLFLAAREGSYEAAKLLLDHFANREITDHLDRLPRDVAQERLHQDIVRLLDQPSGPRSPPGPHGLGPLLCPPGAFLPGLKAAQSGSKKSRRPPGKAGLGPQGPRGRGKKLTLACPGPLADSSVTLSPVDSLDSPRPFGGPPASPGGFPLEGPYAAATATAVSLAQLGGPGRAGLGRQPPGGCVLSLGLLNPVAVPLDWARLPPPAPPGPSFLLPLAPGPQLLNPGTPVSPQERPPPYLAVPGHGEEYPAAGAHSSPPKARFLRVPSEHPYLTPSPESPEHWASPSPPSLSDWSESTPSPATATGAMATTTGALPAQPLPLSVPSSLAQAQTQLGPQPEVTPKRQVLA
# [20] = small-molecule microarray binders of probe aEGFR, primary screen, biochemical, biotinylated probe, 635/667 nm fluorescence (AID 1097); conditions: higher = more signal;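 further: probe is a biotinylated anti-EGFR antibody binding compounds printed on slides; score combines fluorescence near 667 nm and signal to noise of each spot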
Compound,composite z-score [1],composite z-score [2],composite z-score [3],composite z-score [4],composite z-score [5],composite z-score [6],composite z-score [7],z-score [8],composite z-score [9],composite z-score [10],composite z-score [11],z-score [12],z-score [13],z-score [14],composite z-score [15],z-score [16],composite z-score [17],composite z-score [18],composite z-score [19],composite z-score [20]
C[C@H]1CC[C@H]2C(=O)N[C@H](Cc3ccccc3)C(=O)N2[C@@H]1c1ccccc1,-0.335,0.524,-0.0893,0.412,0.301,-0.717,0.366,1.33 (inactive),0.0175,-0.13,-0.0481,0.492 (inactive),0.0432 (inactive),-0.489 (inactive),0.217,0.805 (inactive),-0.17,0.413,-0.304,-0.0794
CCOC(=O)[C@H](Cc1ccccc1)NC(=O)CCC1CC(OC(=O)NCc2ccc3c(c2)OCO3)CC2(CCCC(COC(=O)NCCCN3CCCC3=O)O2)O1 (stereo not given in full),-0.578,0.163,-0.0001,0.377,1.06,0.503,0.85,1.5 (inactive),0.827,-0.248,1.55,-0.395 (inactive),0.0418 (inactive),-0.0655 (inactive),2.08,0.187 (inactive),-0.117,0.579,1,-0.02
CCCNC(=O)OC[C@H]1O[C@H](CCON=C2C[C@@H](O)[C@@H](O)[C@@H]3[C@@H]4C(=O)N(CC)C(=O)[C@@H]4CC[C@@H]23)C=C[C@@H]1Oc1ccc(OC)cc1,-0.465,0.142,-0.0165,0.64,0.705,0.628,0.898,0.36 (inactive),0.46,-0.0645,1.07,-0.284 (inactive),-0.0922 (inactive),-0.768 (inactive),1.04,0.536 (inactive),-0.0932,0.64,1.05,-0.0605
C=CC[C@@H]1C=C[C@H](ON=C(C)CCN2CCCc3nc(C)c(C)cc32)[C@@H](CO)O1,0.886,1.26,0.208,0.435,0.945,-0.387,0.83,1.67 (inactive),1.48,1.31,1.4,-0.367 (inactive),0.323 (inactive),-0.184 (inactive),0.644,1.05 (inactive),0.475,1.09,0.946,0.142
C=C(C)C(=O)OC[C@H]1CN2[C@@H](CC[C@@H](C)[C@@H]2c2ccc(Br)cc2)C(=O)O1,-0.223,0.123,-0.166,0.113,-0.283,0.199,0.0297,0.402 (inactive),-0.155,-0.0618,0.164,0.0739 (inactive),-3.38 (inactive),-0.424 (inactive),0.162,0.436 (inactive),-0.166,0.195,-0.775,-0.144
CCc1cc2c(nc1CC)CCN(CCC(C)=NOC[C@@H](C)[C@H](OCc1ccccc1)C(C)C)C2,-0.251,-0.176,-0.226,-1.25,-1.17,-0.769,-0.47,-0.856 (inactive),-1.36,-0.132,0.0757,-2.41 (inactive),-4.16 (inactive),-1.32 (inactive),0.198,-0.966 (inactive),-0.224,-0.249,-1.38,-0.25
CC(=O)OC[C@H]1O[C@H](CC=NOC[C@@H](O)COCc2ccco2)C=C[C@@H]1OC(C)=O,-0.37,2.66,-0.186,-0.153,-0.315,-0.974,0.717,-1.31 (inactive),0.621,0.212,1.54,0.441 (inactive),-0.0992 (inactive),0.116 (inactive),-0.275,0.53 (inactive),0.0658,1.77,-0.084,0.495
CO[C@@H]1COC(=O)[C@@H]2CCCN2C(=O)[C@@H](C)COC(=O)CCC[C@H]1C,-0.468,0.352,-0.0836,0.367,0.997,-0.0887,1.19,-0.343 (inactive),-0.288,-0.0645,1.55,-1.86 (inactive),-0.875 (inactive),-0.815 (inactive),0.871,-0.76 (inactive),-0.176,0.456,0.525,0.158
COC(=O)[C@@H]1CC[C@H](C)[C@@H](c2ccc(Br)cc2)N1,1.1,-0.288,0.0499,0.169,-0.208,0.153,-0.201,-0.382 (inactive),-0.155,0.842,-2.1,0.826 (inactive),0.771 (inactive),1.08 (inactive),1.24,0.532 (inactive),0.195,-0.265,-1.19,-0.044
CC(CCC(=O)OC[C@H]1O[C@H](C#Cc2ccccc2)C=C[C@@H]1Oc1ccc(C)cc1)=NOC(C)CN1CCCc2nc(C)c(C)cc21 (stereo not given in full),-0.293,0.0877,-0.0783,0.413,0.869,0.617,0.684,0.517 (inactive),0.69,-0.0319,1.33,2.01 (inactive),-1.77 (inactive),-0.49 (inactive),1.5,0.915 (inactive),-0.0849,0.538,0.894,-0.0267
CCOC(=O)CCN1C(=O)[C@H]2[C@H]3[C@H](O)[C@H](O)CC(=NO[C@@H]4O[C@H](CO)[C@@H](O)[C@H](O)[C@H]4O)[C@@H]3CC[C@H]2C1=O,-0.512,1.86,-0.129,1.04,1.31,0.254,1.14,-0.389 (inactive),0.675,-0.0296,1.52,-0.476 (inactive),-0.664 (inactive),-0.933 (inactive),0.7,0.283 (inactive),-0.0598,0.381,1.09,0.176
C#CCCCON=C1C[C@@H](O)[C@@H](O)[C@@H]2[C@@H]3C(=O)N([C@@H](C)c4ccccc4)C(=O)[C@@H]3CC[C@@H]12,-0.0065,-0.318,-0.17,-0.46,-0.351,-0.191,-0.934,0.0665 (inactive),-0.069,-0.267,-0.0587,0.837 (inactive),1.4 (inactive),1.26 (inactive),-0.148,0.761 (inactive),-0.161,-0.225,-0.746,-0.1
COc1ccc(O[C@H]2C=C[C@@H](c3ccccc3)O[C@@H]2CON=C(C)CCN2CCCc3nc(C)c(C)cc32)cc1,-0.353,0.0823,-0.0812,0.076,0.476,0.626,0.954,-0.303 (inactive),0.698,-0.0328,1.42,-0.571 (inactive),-0.739 (inactive),-0.706 (inactive),1.56,0.766 (inactive),-0.0511,0.485,1.02,-0.0531
COC(=O)[C@H](CCSC)NC(=O)CC=C[C@@H](C)CO,-0.738,2.66,-0.123,0.708,0.175,-0.399,0.818,-0.202 (inactive),0.325,0.484,1.53,0.0662 (inactive),0.319 (inactive),0.451 (inactive),1.3,0.612 (inactive),-0.0944,1.54,0.703,0.493
O=C1CCCC=C1C(O)c1ccc([N+](=O)[O-])cc1 (stereo not given),-0.396,0.267,-0.187,0.535,0.254,-0.832,-0.0876,0.925 (inactive),-0.315,-0.355,0.0679,-0.293 (inactive),0.0434 (inactive),-0.289 (inactive),-0.33,0.999 (inactive),-0.114,0.111,0.273,0.613
CC(CCC(=O)OC[C@H]1O[C@H](C#Cc2ccccc2)C=C[C@@H]1Oc1ccc(C)cc1)=NO[C@H](C)c1cn([C@@H]2COC[C@H]2O)nn1,-0.484,0.522,-0.148,0.0898,-0.31,-0.0103,0.452,-1.03 (inactive),-0.0115,-0.134,0.535,-1.42 (inactive),-0.688 (inactive),-0.0188 (inactive),0.042,-0.342 (inactive),-0.128,0.375,-0.151,-0.137
CC(C)C(=O)N[C@H]1CCCN1C(=O)C=Cc1ccccc1,-0.174,0.253,-0.0212,0.803,0.74,-0.219,0.72,-0.302 (inactive),0.214,-0.0319,0.876,0.624 (inactive),0.495 (inactive),1.02 (inactive),0.0445,0.267 (inactive),-0.0022,1.13,0.826,0.125
COC(=O)C(C(=O)OC)C1CCCC(=O)C1 (stereo not given),-0.414,1.45,-0.0611,0.353,0.329,-0.146,-0.127,0.335 (inactive),0.406,-0.264,-0.734,0.069 (inactive),0.389 (inactive),0.751 (inactive),0.291,-0.195 (inactive),-0.0362,0.365,0.655,-0.0952
COC(=O)CC=C[C@@H](C)[C@@H](C=NOC(C)CN1CCCc2nc(C)c(C)cc21)NS(=O)(=O)c1ccc(C)cc1 (stereo not given in full),-0.0882,0.296,-0.0202,0.469,0.699,0.257,0.665,0.562 (inactive),0.316,0.809,1.3,0.207 (inactive),0.12 (inactive),-0.0152 (inactive),1.05,0.644 (inactive),0.156,0.629,0.812,-0.0158
CCOC(=O)CCN1C(=O)[C@H]2[C@H]3[C@H](O)[C@H](O)CC(=NNC(=O)OCc4ccc(OC)cc4)[C@H]3CC[C@H]2C1=O,-0.41,0.339,-0.116,0.155,0.68,0.0204,0.0944,-0.971 (inactive),0.245,-0.329,0.271,0.0811 (inactive),-0.257 (inactive),-0.577 (inactive),0.282,-0.31 (inactive),0.0108,0.335,0.316,0.0289
